Results reported in PubChem BioAssay (NCI).
Where “and” joins values, the source holds several entries; their conditions need not be identical. Equal entries are not always repeated. Compounds without any hit were thinned out: in the full panel of roughly 79,000, 15% have a hit. More than one record can exist for a structure, and the calls need not agree. Calls of active or inactive are those of the source. Cut-off read from the data, not from the text of the source: active = growth inhibition above about 70%; inactive = the rest.

Legend:
[1] = NCI Yeast Anticancer Drug Screen. Data for the rad52 strain (AID 147);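 note: 0% = growth of vehicle-treated control cultures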; conditions: S. cerevisiae rad52 mutant growth inhibition, stronger effect = higher value
How it was run: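 Measured: yeast growth inhibition. System: strain with a defined DNA damage repair alteration. Reference: vehicle-treated control cultures.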

[2] = NCI Yeast Anticancer Drug Screen. Data for the rad50EPP+ strain (AID 151);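 note: 0% = growth of vehicle-treated control cultures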; conditions: S. cerevisiae rad50 mutant strain, stronger effect = higher value
How it was run: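 One strain with a rad50 alteration (rad50EPP+) was compound-treated, its growth then compared to that of vehicle controls.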

[3] = NCI Yeast Anticancer Drug Screen. Data for the mgt1 strain (AID 153); conditions: S. cerevisiae mgt1 mutant growth inhibition, stronger effect = higher value
How it was run: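 After exposure of the mgt1 yeast mutant to compound, growth was measured and reported as inhibition compared with vehicle controls.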

[4] = NCI Yeast Anticancer Drug Screen. Data for the rad50 strain (AID 155);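 note: 0% = growth of vehicle-only cultures of the same strain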; conditions: S. cerevisiae rad50 strain growth inhibition, stronger effect = higher value
How it was run: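 A DNA repair-deficient yeast mutant serves as the test organism; compound-induced growth inhibition is calculated against vehicle-treated cells.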

[5] = NCI Yeast Anticancer Drug Screen. Data for the mec2-1 strain (AID 157); conditions: S. cerevisiae mec2-1 strain, stronger effect = higher value
How it was run: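 Test agents were screened against the mec2-1 yeast strain, with defined DNA repair or cell cycle alteration. Growth was scored as inhibition against vehicle-only controls.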

[6] = NCI Yeast Anticancer Drug Screen. Data for the rad14 strain (AID 159);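 note: 0% = growth of vehicle-treated control cultures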; conditions: S. cerevisiae rad14 strain growth inhibition, stronger effect = higher value
How it was run: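 Vehicle-treated cultures served as the baseline for growth inhibition of a DNA repair-mutant yeast strain exposed to each compound.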

[7] = NCI Yeast Anticancer Drug Screen. Data for the sgs1 mgt1 strain (AID 161);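 note: 0% = growth of cultures given vehicle only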; conditions: S. cerevisiae sgs1 mgt1 strain, stronger effect = higher value
How it was run: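 Mutant yeast exposed to compound; growth scored against vehicle-only wells.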

[8] = NCI Yeast Anticancer Drug Screen. Data for the CLN2oe strain (AID 163);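 note: 0% = growth of vehicle-only control cultures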; conditions: S. cerevisiae CLN2oe strain, stronger effect = higher value
How it was run: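 Here, growth inhibition in a cell-cycle-altered yeast strain after compound exposure was quantified against vehicle control growth.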

[9] = NCI Yeast Anticancer Drug Screen. Data for the cln2 rad14 strain (AID 165);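 note: 0% = growth equal to vehicle treated cultures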; conditions: S. cerevisiae cln2 rad14 strain, stronger effect = higher value
How it was run: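 Growth of compound-exposed yeast (cln2 rad14 genotype) measured and expressed as inhibition relative to vehicle.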

[10] = NCI Yeast Anticancer Drug Screen. Data for the bub3 strain (AID 167); conditions: S. cerevisiae bub3 mutant strain, stronger effect = higher value
How it was run: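 Inhibition values come from growth of compound-treated mutant yeast normalised to vehicle-treated controls.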

[11] = NCI Yeast Anticancer Drug Screen. Data for the wt2 strain (AID 169);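 note: 0% = growth of vehicle-treated yeast cultures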; conditions: S. cerevisiae wt2 strain growth inhibition, stronger effect = higher value
How it was run: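 Genetically defined yeast strains from a DNA-repair/cell-cycle panel were used. Compound-exposed yeast growth was measured, and the inhibition was calculated relative to vehicle treatment.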

[12] = NCI Yeast Anticancer Drug Screen. Data for the sgs1 strain (AID 173);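 note: 0% = growth of vehicle-only control cultures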; conditions: S. cerevisiae sgs1 mutant, stronger effect = higher value
How it was run: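 Relative growth inhibition, referenced to vehicle, was determined in a yeast strain with a defined alteration affecting DNA damage repair or cell cycle control after compound exposure.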

[13] = NCI Yeast Anticancer Drug Screen. Data for the mlh1 rad18 strain (AID 175); conditions: S. cerevisiae mlh1 rad18 strain growth inhibition, stronger effect = higher value
How it was run: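 In this whole-cell yeast screen, a strain with altered DNA damage repair is challenged with compound, and its growth is measured against matched vehicle-treated controls.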

[14] = NCI Yeast Anticancer Drug Screen. Data for the rad18 strain (AID 177); conditions: S. cerevisiae rad18 mutant growth inhibition, stronger effect = higher value
How it was run: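 Screen uses a yeast strain with a defined lesion in DNA damage repair; compound effect is read as loss of growth compared to untreated vehicle cultures.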

[15] = NCI Yeast Anticancer Drug Screen. Data for the mlh1 strain (AID 171);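 note: 0% = growth of vehicle-treated control cultures of the same strain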; conditions: S. cerevisiae mlh1 strain growth inhibition, stronger effect = higher value
How it was run: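 Here the genetically defined yeast mutant is grown with each compound, and the extent to which its growth falls below that of vehicle-exposed cells is reported.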

[16] = at 5.0 µM (retest, dose inferred, filed as 0.5)
[17] = at 50.0 µM (retest, dose inferred, filed as 5.0)

Measured: growth inhibition

COC(=O)CC1(O)C(/C=C/c2ccccc2)C(C(=O)OC)C(=O)C(C(=O)OC)C1C(=O)OC (stereo unspecified)
inactive: [1]; at 1.2 µM 0% | [1]; at 3.7 µM 0% | [1]; at 11.0 µM 1% | [1]; at 33.0 µM 2% | [1]; at 100.0 µM 13% | [2]; at 1.2 µM -7% | [2]; at 3.7 µM -6% | [2]; at 11.0 µM -7% | [2]; at 33.0 µM -6% | [2]; at 100.0 µM -16% | [3]; at 1.2 µM -2% | [3]; at 3.7 µM -3% | [3]; at 11.0 µM -3% | [3]; at 33.0 µM 13% | [3]; at 100.0 µM 43% | [4]; at 1.2 µM -1% | [4]; at 3.7 µM -1% | [4]; [16] -3% | [4]; at 11.0 µM 2% | [4]; at 33.0 µM 1% | [4]; [17] 6% | [4]; at 50.0 µM 38.9% | [4]; at 100.0 µM 4% | [5]; at 1.2 µM -3% | [5]; at 3.7 µM -1% | [5]; [16] 1% | [5]; at 11.0 µM -4% | [5]; at 33.0 µM -2% | [5]; [17] 20% | [5]; at 50.0 µM 50% | [5]; at 100.0 µM 12% | [6]; at 1.2 µM -4% | [6]; at 3.7 µM -1% | [6]; at 11.0 µM 0% | [6]; at 33.0 µM 0% | [6]; at 100.0 µM 2% | [7]; [16] -1% | [7]; [17] 23% | [7]; at 50.0 µM 48% | [8]; at 1.2 µM -2% | [8]; at 3.7 µM 1% | [8]; at 11.0 µM -2% | [8]; at 33.0 µM -7% | [8]; at 100.0 µM 39% | [9]; [16] -18% | [9]; [17] 44% | [9]; at 50.0 µM -0.7% | [10]; at 1.2 µM -4% | [10]; at 3.7 µM -5% | [10]; [16] -2% | [10]; at 11.0 µM -2% | [10]; at 33.0 µM -4% | [10]; [17] 6% | [10]; at 100.0 µM -5% | [11]; at 1.2 µM -2% | [11]; at 3.7 µM -2% | [11]; at 11.0 µM 0% | [11]; at 33.0 µM -1% | [11]; at 100.0 µM 7% | [12]; at 1.2 µM -1% | [12]; at 3.7 µM 1% | [12]; at 11.0 µM 1% | [12]; at 33.0 µM 4% | [12]; at 100.0 µM 43% | [13]; [16] 6% | [13]; [17] 30% | [14]; at 1.2 µM 0% | [14]; at 3.7 µM -2% | [14]; at 11.0 µM -4% | [14]; at 33.0 µM 3% | [14]; at 100.0 µM 4%
active: [10]; at 50.0 µM 74.2% | [13]; at 50.0 µM 85.3%

O=c1ssc(=Nc2ccccc2)n1-c1ccccc1
86% (active) and 64% (inactive): [9]; [17]
75% (active) and 8% (inactive): [13]; [16]
inactive: [2]; at 1.2 µM 6% | [2]; at 3.7 µM 3% | [2]; at 11.0 µM 3% | [2]; at 33.0 µM 32% | [3]; at 1.2 µM 0% | [3]; at 3.7 µM 2% | [3]; at 11.0 µM 0% | [3]; at 33.0 µM 12% | [3]; at 100.0 µM 39% | [4]; at 1.2 µM 9% | [4]; at 3.7 µM 5% | [4]; [16] 23% and 20% | [4]; at 11.0 µM 2% | [4]; at 33.0 µM 29% | [5]; at 1.2 µM -6% | [5]; at 3.7 µM -3% | [5]; [16] -2% and 5% | [5]; at 11.0 µM -3% | [5]; at 33.0 µM 5% | [5]; at 100.0 µM 33% | [6]; at 1.2 µM 5% | [6]; at 3.7 µM 4% | [6]; at 11.0 µM 1% | [6]; at 33.0 µM 11% | [6]; at 100.0 µM 30% | [7]; [16] 49% and 27% | [8]; at 1.2 µM 2% | [8]; at 3.7 µM -4% | [8]; at 11.0 µM -4% | [8]; at 33.0 µM 7% | [8]; at 100.0 µM 30% | [9]; [16] -11% and -1% | [10]; at 1.2 µM -5% | [10]; at 3.7 µM -9% | [10]; [16] 12% and 1% | [10]; at 11.0 µM -7% | [10]; at 33.0 µM 6% | [10]; at 100.0 µM 37% | [11]; at 1.2 µM -9% | [11]; at 3.7 µM -15% | [11]; at 11.0 µM -9% | [11]; at 33.0 µM -9% | [11]; at 100.0 µM 15% | [15]; at 1.2 µM 7% | [15]; at 3.7 µM 4% | [15]; at 11.0 µM 2% | [15]; at 33.0 µM 17% | [15]; at 100.0 µM 48% | [12]; at 1.2 µM -15% | [12]; at 3.7 µM 7% | [12]; at 11.0 µM -6% | [12]; at 33.0 µM 34% | [14]; at 1.2 µM 4% | [14]; at 3.7 µM 3% | [14]; at 11.0 µM -1% | [14]; at 33.0 µM 13% | [14]; at 100.0 µM 47%
99.5% (active) and 66.2% (inactive): [9]; at 50.0 µM
active: [2]; at 100.0 µM 80% | [4]; [17] 99% | [4]; at 50.0 µM 99.5% and 99% | [4]; at 100.0 µM 72% | [5]; [17] 97% and 98% | [5]; at 50.0 µM 99.8% and 99.5% | [7]; [17] 99% and 100% | [7]; at 50.0 µM 98.2% and 99.3% | [10]; [17] 99% and 100% | [10]; at 50.0 µM 99.5% and 99.7% | [12]; at 100.0 µM 79% | [13]; [17] 99% and 82% | [13]; at 50.0 µM 95.4% and 98.7%

CN(C)CCOC1(Cc2ccc(F)cc2)CCC(C(C)(C)C)CC1 (stereo unspecified)
38.3% (inactive) and 99.1% (active): [4]; at 50.0 µM
inactive: [1]; at 1.2 µM 8% | [1]; at 3.7 µM 5% | [1]; at 11.0 µM -4% | [1]; at 33.0 µM 7% | [2]; at 1.2 µM -1% | [2]; at 3.7 µM -13% | [2]; at 11.0 µM -27% | [2]; at 33.0 µM -61% | [2]; at 100.0 µM 68% | [3]; at 1.2 µM 18% | [3]; at 3.7 µM 8% | [3]; at 11.0 µM 20% | [3]; at 33.0 µM 53% | [4]; at 1.2 µM -10% | [4]; at 3.7 µM 6% | [4]; [16] 4% and -18% | [4]; at 11.0 µM 14% | [4]; at 33.0 µM 53% | [5]; at 1.2 µM -12% | [5]; at 3.7 µM -10% | [5]; [16] -12% and -13% | [5]; at 11.0 µM -8% | [5]; at 33.0 µM 19%
active: [1]; at 100.0 µM 98% | [3]; at 100.0 µM 98% | [4]; at 100.0 µM 97%
65% (inactive) and 92% (active): [4]; [17]
-1% (inactive) and 92% (active): [5]; [17]
18.8% (inactive) and 99.2% (active): [5]; at 50.0 µM
